Source: ChEMBL document CHEMBL4513141, “CO-ADD screening of NIH (USA) - Clinical Collection” (2021)
Measured potencies and affinities stand elsewhere.

test system: Staphylococcus aureus; settings: Concentration 20 uM; ASSAY_TEST Inhibition of Bacterial Growth; detection method Absorption (OD600); MEDIA CAMHB; plate type 384well; NBS; CORNING #3640; time 18 hr

In order of falling Inhibition:
1. CNCCCC12CCC(c3ccccc31)c1ccccc12.Cl [MAPROTILINE HYDROCHLORIDE]  15.07%
2. Cc1cccc(C)c1NC(=O)C1CCCCN1C.Cl (stereo not given) [MEPIVACAINE HYDROCHLORIDE]  10.78%
3. CC(C)[C@H]1CC[C@H](C(=O)N[C@H](Cc2ccccc2)C(=O)O)CC1 [NATEGLINIDE]  10.43%
4. CN1CCc2cc(Cl)c(O)cc2[C@@H](c2ccccc2)C1.Cl  10.41%
5. Cn1nnc2c(C(N)=O)ncn2c1=O [TEMOZOLOMIDE]  8.98%
6. CCC(=O)O[C@]1(C(=O)CCl)[C@@H](C)C[C@H]2[C@@H]3CCC4=CC(=O)C=C[C@]4(C)[C@@]3(F)[C@@H](O)C[C@@]21C [CLOBETASOL PROPIONATE]  -12.08%
7. CN1CCCC(n2nc(Cc3ccc(Cl)cc3)c3ccccc3c2=O)CC1.Cl (stereo not given) [AZELASTINE HYDROCHLORIDE]  -20.95%

test system: Escherichia coli; settings: Concentration 20 uM; ASSAY_TEST Inhibition of Bacterial Growth; detection method Absorption (OD600); MEDIA CAMHB; plate type 384well; NBS; CORNING #3640; time 18 hr

In order of rising Inhibition:
1. COc1cc2c(cc1OC)C(=O)C(CC1CCN(Cc3ccccc3)CC1)C2.Cl (stereo not given) [DONEPEZIL HYDROCHLORIDE]  -6.95%
2. CC(=O)SCC(Cc1ccccc1)C(=O)NCC(=O)OCc1ccccc1 (stereo not given) [RACECADOTRIL]  -5.63%
3. CCCCC1=NC2(CCCC2)C(=O)N1Cc1ccc(-c2ccccc2-c2nnn[nH]2)cc1 [IRBESARTAN]  -3.35%
4. CCOC(=O)[C@@H](CCc1ccccc1)N[C@@H](C)C(=O)N1CCC[C@H]1C(=O)O.O=C(O)/C=C\C(=O)O  -3.24%
5. CC(C)C[C@H](NC(=O)[C@@H](O)[C@H](N)Cc1ccccc1)C(=O)O [UBENIMEX]  -1.57%
6. CCC(=O)O[C@]1(C(=O)CCl)[C@@H](C)C[C@H]2[C@@H]3CCC4=CC(=O)C=C[C@]4(C)[C@@]3(F)[C@@H](O)C[C@@]21C [CLOBETASOL PROPIONATE]  -1.37%
7. Cl.NC[C@H]1CC[C@H](C(=O)Oc2ccc(CCC(=O)O)cc2)CC1 [CETRAXATE HYDROCHLORIDE]  -0.51%
8. NS(=O)(=O)c1cc2c(cc1Cl)NCNS2(=O)=O [HYDROCHLOROTHIAZIDE]  -0.12%
9. COC(=O)C1=C(C)NC(C)=C(C(=O)OC(C)C)C1c1cccc2nonc12 (stereo not given) [ISRADIPINE]  -0.09%
10. CC(Oc1c(Cl)cccc1Cl)C1=NCCN1.Cl (stereo not given) [LOFEXIDINE HYDROCHLORIDE]  0.12%
11. CN1CCc2cc(Cl)c(O)cc2[C@@H](c2ccccc2)C1.Cl  0.35%
12. NS(=O)(=O)Cc1noc2ccccc12 [ZONISAMIDE]  0.42%
13. CC[C@H](C)C(=O)O[C@H]1C[C@@H](C)C=C2C=C[C@H](C)[C@H](CC[C@@H]3C[C@@H](O)CC(=O)O3)[C@H]21 [LOVASTATIN]  0.96%
14. CCC1=C(C)CN(C(=O)NCCc2ccc(S(=O)(=O)NC(=O)N[C@H]3CC[C@H](C)CC3)cc2)C1=O [GLIMEPIRIDE]  1.16%
15. C[C@]12C=CC(=O)C=C1CC[C@@H]1[C@@H]2[C@@H](O)C[C@@]2(C)[C@H]1CC[C@]2(O)C(=O)COC(=O)CCC(=O)[O-].[Na+] [PREDNISOLONE SODIUM SUCCINATE]  1.73%
16. CCc1cc(C(N)=S)ccn1 [ETHIONAMIDE]  2.06%
17. COC1=CC(=O)C[C@@H](C)[C@]12Oc1c(Cl)c(OC)cc(OC)c1C2=O [GRISEOFULVIN]  2.08%
18. CC(=O)C1(O)CCC2C3CC(C)C4=CC(=O)C=CC4(C)C3(F)C(O)CC21C (stereo not given)  2.15%
19. CN(C/C=C/C#CC(C)(C)C)Cc1cccc2ccccc12.Cl [TERBINAFINE HYDROCHLORIDE]  3%
20. CN1CCCC(n2nc(Cc3ccc(Cl)cc3)c3ccccc3c2=O)CC1.Cl (stereo not given) [AZELASTINE HYDROCHLORIDE]  3.65%
21. C[C@]12CCC(=O)C=C1CC[C@@H]1[C@@H]2C(=O)C[C@@]2(C)[C@H]1CC[C@]2(O)C(=O)CO [CORTISONE]  3.83%
22. COCCOC(=O)C1=C(C)NC(C)=C(C(=O)OC(C)C)C1c1cccc([N+](=O)[O-])c1 (stereo not given) [NIMODIPINE]  4.2%
23. Cl.Clc1cccc(Cl)c1NC1=NCCN1 [CLONIDINE HYDROCHLORIDE]  4.68%
24. Nc1nc2c(ncn2COCCO)c(=O)[nH]1 [ACYCLOVIR]  4.79%
25. C=CCc1ccc(O)c(-c2ccc(O)c(CC=C)c2)c1 [HONOKIOL]  4.96%
26. CC(C)(C)NCC(O)c1ccc(O)c(CO)c1.CC(C)(C)NCC(O)c1ccc(O)c(CO)c1.O=S(=O)(O)O (stereo not given) [ALBUTEROL SULFATE]  5.03%
27. CC(=O)OCC(=O)NCCCOc1cccc(CN2CCCCC2)c1.Cl [ROXATIDINE ACETATE HYDROCHLORIDE]  5.49%
28. CCN(Cc1ccncc1)C(=O)C(CO)c1ccccc1 (stereo not given) [TROPICAMIDE]  5.49%
29. CC(C)c1ccc2c(c1)c(SC(C)(C)C)c(CC(C)(C)C(=O)O)n2Cc1ccc(Cl)cc1  5.68%
30. CC(=O)O.CC(C)C[C@H](NC(=O)[C@@H](COC(C)(C)C)NC(=O)[C@H](Cc1ccc(O)cc1)NC(=O)[C@H](CO)NC(=O)[C@H](Cc1c[nH]c2ccccc12)NC(=O)[C@H](Cc1c[nH]cn1)NC(=O)[C@H]1CCC(=O)N1)C(=O)N[C@H](CCCNC(=N)N)C(=O)N1CCC[C@@H]1C(=O)NNC(N)=O  5.78%
31. CNCCCCOc1ccccc1Cc1ccccc1.Cl  6.1%
32. CNCCCC12CCC(c3ccccc31)c1ccccc12.Cl [MAPROTILINE HYDROCHLORIDE]  6.19%
33. O=C1N[C@H](C(=O)O)CS1 [PROCYSTEINE]  6.28%
34. CC(C)[C@H]1CC[C@H](C(=O)N[C@H](Cc2ccccc2)C(=O)O)CC1 [NATEGLINIDE]  6.41%
35. Cl.Clc1ccc2nsnc2c1NC1=NCCN1 [TIZANIDINE HYDROCHLORIDE]  6.6%
36. Cn1nnc2c(C(N)=O)ncn2c1=O [TEMOZOLOMIDE]  6.63%
37. Cc1cccc(C)c1NC(=O)C1CCCCN1C.Cl (stereo not given) [MEPIVACAINE HYDROCHLORIDE]  6.74%
38. CC(N)(Cc1ccc(O)c(O)c1)C(=O)O (stereo not drawn) [METHYLDOPA (RACEMIC)]  7.2%
